# Assay results reported in the supplement of paper PMC11417369.
# The full ranking holds about 25,000 sequences; the median of “ln(normalized median fluorescence intensity)” is about 9.3, and the highest 2% start at about 10. The full list was thinned out, with the highest values kept by preference.
# Test system: PF3D7_0420300 AP2 domain 1 (GST-tagged)
# Assay: gcPBM binding intensity (ln(normalized median fluorescence intensity)); higher = stronger DNA binding
# How it was run: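 GST-fused DNA-binding domains of P. falciparum, expressed in E. coli, were applied at about 25 μg on average for 1 h to an Agilent 4 × 180k array of primer-extended double-stranded 36-bp intergenic genomic probes and negative controls. Binding intensity is the highest Masliner-normalised natural-log median intensity across replicate spots of either probe orientation, measured with Alexa488 anti-GST antibody and a 488 nm scan.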
row,Sequence,gcPBM binding intensity (ln)
1,AACAAAATAAAACACACACACAAATGTACATATATA [CACACA_site2424],10.2
2,ACATCAAGCAGACACACACACACACCCACCCACCCA [CACACA_site8012],10.4
3,ACAAATAAAAATATTACACACACTATTATATTGATA [CACACA_site1494],9.86
4,AGCAAATACAAACACACACACACATATACATATATA [CACACA_site3497],10.2
5,TATATATTATAAAAGAGTACAGAAAGAAAAAAAAAT [XGTACX_site8305],9.54
6,GAGAGTAAAACAAATATACACACCATAAAGTTATAA [CACACA_site1686],9.49
7,CCAAAATACATTAAACGTACATGTCCTAATAAGATA [XGTACX_site21],9.15
8,TATACACATAGACACACACACATACACGCACATACA [CACACA_site6908],10.1
9,TTCATTCTATAAAACACACAAATATTTTTGTATCCC [CACACA_site6458],9.2
10,AAAAAAAAAAAACATACACACATACATACATATATA [CACACA_site8222],9.82
11,ATTAAATACATTAACACACACACAAATAAATACATA [CACACA_site5583],10.3
12,AAATAATATAAACATACACACACACCGATATATATA [CACACA_site8945],10.2
13,ACTTGTAAGAGACACACACACACACGGATATAAATA [CACACA_site6517],10.1
14,CTATACAATAAAAATTGTACATACATATATGTTATA [XGTACX_site5309],9.17
15,CACAAAAATAAATATAAACACACAATAAATAAATAA [CACACA_site8197],9.75
16,AAATATATATATAGTACATGCAGTAGATAATTTAAT [TGCATGCA_site299],9.51
17,AATAAAAACAAACAAAAAAACAAATAAATAAATAAA [CACACA_negctrl_site483],9.65
18,ATTATAAATATATTTTGTACTTAAAAGGAAAAAAAA [XGTACX_site55],9.02
19,TATAAAAGGAAACACACACACATATATATATATATA [CACACA_site939],9.74
20,AAATATTTTATACTTGCACACAAAATATATTAAAAT [CACACA_site8606],9.32
21,CCACTGTATGAATGCACACATTCATAGAATTGCTAT [CACACA_site2676],9.24
22,TTGGCATACAGACACACACACACACCCCCACATATA [CACACA_site590],10.1
23,CACCCACTAATAAACACACACATATATATATATATA [CACACA_site389],9.62
24,GTAGAAAGAAAAATTAGTACTTAAATATTATAAAAA [XGTACX_site8458],9.11
25,ATAAAATGAACAAACACACACACATATATTTATATA [CACACA_site7181],10.1
